# Values joined by “and” are separate entries in the source; they are usually repeats but may differ in a detail not shown here. Identical values can stand only once. Results filed as inconclusive are left out. More than one record can exist for a structure, and the calls need not agree. Active and inactive are the calls of the source. The call rests on the fitted dose curve; in most records, active means well fitted cell-killing curve with a large enough effect in the repeat runs; inconclusive means weak or mixed curves, or effect the other way; inactive means flat fitted curve, though single readings scatter.
# Test: qHTS RealTime-Glo MT Cell Viability Assay in HEK293 cells - 32 hour (AID 1224868); further: nearly all actives have a fitted effect of over 50% in size; on activity change, negative = cytotoxic: top concentration of the series differs between compounds
# Conditions: RealTime-Glo luminescence; series mostly up to 76.8 µM; activity change, negative = cytotoxic: at the top concentration
# Excerpt: National Center for Advancing Translational Sciences [NCATS]
# NIH Chemical Genomics Center [NCGC]
# U.S. Environmental Protection Agency [EPA]
# National Institutes of Environmental Health Sciences [NIEHS]
# National Toxicology Program [NTP]
# U.S. Food and Drug Administration [FDA]
# Measure of cell viability is critical in the cell-base assay. Analysis of cell viability is necessary for the characterization of cell responses to cytotoxic drugs and environmental stress. A RealTime-Glo MT Cell Viability Assay to monitor cell viability in real time of continues cell culture during 40 hours of compound treatment was used to screen Tox21 10K library compounds in Hek293 cells. The RealTime-Glo MT Cell Viability Assay is a nonlytic, homogeneous, bioluminescent method to measure cell viability in real time using a simple, plate-based method. The assay involves adding NanoLuc luciferase and a cell-permeant prosubstrate to cells in culture. Viable cells reduce the proprietary prosubstrate to generate a substrate for NanoLuc luciferase. This substrate diffuses from cells into the surrounding culture medium, where it is rapidly used by the NanoLuc Enzyme to produce a luminescent signal. The signal correlates with the number of viable cells, making the assay well suited for cytotoxicity studies.
# Tox21 Assay Protocol Summary:
# The mixture of Hek293 cell suspension and reagents were dispensed at 600cells/6 ul/well in 1536-well tissue culture treated black solid bottom plates using a Multidrop dispenser. After the assay plates were incubated at a 37 C/5% CO2 incubator for 5 hours, 23 nL of compounds dissolved in DMSO, positive and negative controls was transferred to the assay plate by a pintool work station. The plates were incubated at 37 C for 40 hours. The luminescence intensity were measured at 0h, 8h, 16h, 24h, 32h and 40h time points using ViewLux plate reader during compound treatment.
# On the % scale 0 is the no-effect control and ±100 the full control effect; potency means the concentration at half of the fitted maximal effect.
Structure (SMILES),"activity change, negative = cytotoxic",Potency
c1ccc2c(c1)CCCC2C1=NCCN1 (stereo not given),6.12% [at 35.3 µM] (inactive),–
O=C(O)c1cccc(C(=O)O)c1,–,inactive
N[C@@H]1CONC1=O,2.08% [at 35.3 µM] (inactive),–
CC(N)=O,15.4% [at 200 µM] (inactive),–
CCCCC/C=C/CC1CC(=O)OC1=O (stereo not given),4.46% (inactive),–
CC(COc1ccccc1)N(CCCl)Cc1ccccc1 (stereo not given),–,49.5 µM (active) and 49 µM (active)
Oc1c(Cl)cc(Cl)cc1Sc1cc(Cl)cc(Cl)c1O,–,19.5 µM (active) and 15.5 µM (active)
BrC1CCC(Br)C(Br)CCC(Br)C(Br)CCC1Br (stereo not given),-12.6% (inactive),–
CCCN[C@H]1CCc2nc(N)sc2C1,-9.79% [at 35.3 µM] (inactive),–
c1cnc2cc3c(cc2n1)C1CNCC3C1,9.85% [at 35.3 µM] (inactive),–
NC(N)=Nc1nc(CSCC/C(N)=N/S(N)(=O)=O)cs1,–,inactive
O=C(Oc1ccccc1)c1ccccc1O,–,inactive
NC12CC3CC(CC(C3)C1)C2,-2.46% [at 35.3 µM] (inactive),–
CC(C)(C)c1ccccc1,0.439% (inactive),–
COc1ccc(CCN2CCC(Nc3nc4ccccc4n3Cc3ccc(F)cc3)CC2)cc1,–,6.3 µM (active) and 15.1 µM (active)
CN1C(=O)c2ccc([N+](=O)[O-])cc2C1=O,4.31% (inactive),–
CNC1(C)C2CCC(C2)C1(C)C (stereo not given),-0.294% [at 35.3 µM] (inactive),–
CCCCCCC(O)CCCCCCCCCCC(=O)O (stereo not given),–,inactive
O=C(OCc1ccccc1)c1ccc(O)cc1,-20.4% [at 35.3 µM] (inactive),–
COC(=O)c1cccc(C(=O)OC)c1,–,inactive

Structure (SMILES),"activity change, negative = cytotoxic",Potency
CCCCCCCCCCCCCC[P+](CCCC)(CCCC)CCCC,–,173 nM (active) and 219 nM (active)
CCCCCCCCCCCCCCCCCl,-2.48% [at 15.8 µM] (inactive),–
NCCCCCC(=O)O,1.4% [at 35.3 µM] (inactive),–
Nc1ccc2cc3ccccc3cc2c1,–,inactive
CC(C)(C)c1cc(C(C)(C)C)c(O)c(C(C)(C)C)c1,-10.7% (inactive),–
CCC[C@H](N[C@@H](C)C(=O)N1[C@H](C(=O)O)C[C@@H]2CCCC[C@@H]21)C(=O)OCC,–,inactive
C#CC(C)(CC)OC(=O)c1ccccc1C(=O)O (stereo not given),1.17% [at 35.3 µM] (inactive),–
O=C(O)c1cn(-c2ccc(F)cc2)c2cc(N3CCNCC3)c(F)cc2c1=O,–,inactive
CCCCCCCCCCCC[N+](C)(C)C,–,6.15 µM (active) and 3.47 µM (active)
CCCNC(C)C(=O)Nc1ccccc1C (stereo not given),-9.02% [at 35.3 µM] (inactive),–
COc1nc(C)nc(Cl)c1NC1=NCCN1,1.82% [at 35.3 µM] (inactive),–
CCC(=O)/C=C/C1C(C)=CCCC1(C)C (stereo not given),–,inactive
Cc1cccc(O)c1C,–,inactive
CCCC(=O)c1ccccc1,0.535% (inactive),–
Nc1ccc(O)cc1,–,32.1 µM (active) and inactive
C=C(C)C(=O)O,–,inactive
Nc1cc(Cl)c(-c2cc(Cl)c(N)cc2Cl)cc1Cl,–,6.91 µM (active) and 1.74 µM (active)
Nc1nc2ccccc2[nH]1,–,inactive
CCC(CO)(CO)COCC(CC)(CO)CO,-0.0237% (inactive),–
C=C(C)C1CC=C(C)C(OC(C)=O)C1 (stereo not given),–,inactive

# From PubChem BioAssay (Tox21)
